Measurements from PubChem BioAssay (NCATS).
Inconclusive results are not listed. Activity calls are given as the source filed them. Calls come from the whole dose curve; as a rule, active = well fitted cell-killing curve with a large enough effect; inconclusive = small, poorly fitted or top-dose-only effect, or effect the other way; inactive = flat fitted curve, though single readings scatter.

Tests used:
Assay in all cases: Primary qHTS to identify gynecologic anti-cancer compounds using libraries of approved drugs and bioactive compounds (AID 1345084); note: nearly all actives have a fitted effect of over 55% in size
C33A = details: Gynecologic cancer cell panel viability, ATPlite luminescence, 48 h; series mostly up to 57.5 µM
Procedure, shortened: (§1)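 48 h compound exposure at 37 C, 5% CO2; five-point qHTS. ATPlite luminescence readout of cell ATP.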

CAOV3 = details: Gynecologic cancer cell panel viability, ATPlite luminescence, 48 h; series mostly up to 57.5 µM
Procedure, shortened: as §1

CASKI = details: Gynecologic cancer cell panel viability, ATPlite luminescence, 48 h; series mostly up to 57.5 µM
Procedure, shortened: as §1

Es-2 = details: Gynecologic cancer cell panel viability, ATPlite luminescence, 48 h; series mostly up to 57.5 µM
Procedure, shortened: as §1

HeLa = details: Gynecologic cancer cell panel viability, ATPlite luminescence, 48 h; series mostly up to 57.5 µM
Procedure, shortened: as §1

Hek293T = details: Gynecologic cancer cell panel viability, ATPlite luminescence, 48 h, control line for the selectivity index; series mostly up to 57.5 µM
Procedure, shortened: as §1

JEG-3 = details: Gynecologic cancer cell panel viability, ATPlite luminescence, 48 h; series mostly up to 57.5 µM
Procedure, shortened: as §1

OV90 = details: Gynecologic cancer cell panel viability, ATPlite luminescence, 48 h; series mostly up to 57.5 µM
Procedure, shortened: as §1

PA-1 = details: Gynecologic cancer cell panel viability, ATPlite luminescence, 48 h; series mostly up to 57.5 µM
Procedure, shortened: as §1

SKOV3 = details: Gynecologic cancer cell panel viability, ATPlite luminescence, 48 h; series mostly up to 57.5 µM
Procedure, shortened: as §1

Tov-21-G = details: Gynecologic cancer cell panel viability, ATPlite luminescence, 48 h; series mostly up to 57.5 µM
Procedure, shortened: as §1

Tov112D = details: Gynecologic cancer cell panel viability, ATPlite luminescence, 48 h; series mostly up to 57.5 µM
Procedure, shortened: as §1
% is set by controls: 0 for no effect and ±100 for the full control effect.

CC1(C)C[C@H](O)C[C@@]2(C)[C@H]1[C@H](O)C=C1COC(=O)[C@@]12O
inactive: Potency (C33A) | Potency (CAOV3) | outcome (CASKI) | Potency (Es-2) | Potency (HeLa) | Potency (Hek293T) | Potency (JEG-3) | Potency (OV90) | Potency (PA-1) | Potency (SKOV3) | Potency (Tov-21-G) | Potency (Tov112D)

CC(C)=CCC[C@](C)(O[C@@H]1O[C@H](CO[C@@H]2OC[C@H](O)[C@H](O)[C@H]2O)[C@@H](O)[C@H](O)[C@H]1O)[C@H]1CC[C@]2(C)[C@@H]1[C@H](O)C[C@@H]1[C@@]3(C)CC[C@H](O[C@@H]4O[C@H](CO)[C@@H](O)[C@H](O)[C@H]4O[C@@H]4O[C@H](CO)[C@@H](O)[C@H](O)[C@H]4O)C(C)(C)[C@@H]3CC[C@]12C
inactive: Potency (C33A) | Potency (CAOV3) | outcome (CASKI) | Potency (Es-2) | Potency (HeLa) | Potency (Hek293T) | Potency (JEG-3) | Potency (OV90) | Potency (PA-1) | Potency (SKOV3) | Potency (Tov-21-G) | Potency (Tov112D)

CC(=C\C(C)O)/C=C(\C)C(=O)CC1CC(CC(N)=O)CC(=O)O1 (stereo not drawn)
inactive: Potency (C33A) | Potency (CAOV3) | outcome (CASKI) | Potency (Es-2) | Potency (HeLa) | Potency (Hek293T) | Potency (JEG-3) | Potency (OV90) | Potency (PA-1) | Potency (SKOV3) | Potency (Tov-21-G) | Potency (Tov112D)

CC(C)C1C(OC(=O)/C=C/c2ccccc2)CC2(C)OC2CCC2(C)OC2C1O (stereo not drawn)
inactive: Potency (C33A) | Potency (CAOV3) | outcome (CASKI) | Potency (Es-2) | Potency (HeLa) | Potency (Hek293T) | Potency (JEG-3) | Potency (OV90) | Potency (PA-1) | Potency (SKOV3) | Potency (Tov-21-G) | Potency (Tov112D)

C/C=C(\C)C(=O)OCC1OC(OCC2OC(OC3(CO)OC(CO)C(O)C3O)C(O)C(O)C2O)C(O)C(O)C1O (stereo not drawn)
inactive: Potency (C33A) | Potency (CAOV3) | outcome (CASKI) | Potency (Es-2) | Potency (HeLa) | Potency (Hek293T) | Potency (JEG-3) | Potency (OV90) | Potency (PA-1) | Potency (SKOV3) | Potency (Tov-21-G) | Potency (Tov112D)

C[C@@H]1O[C@@H](O[C@H]2[C@H](OC(=O)[C@]34CCC(C)(C)C[C@H]3C3=CCC5[C@@]6(C)C[C@@H](O)[C@@H](O)[C@@](C)(CO)C6[C@H](O)C[C@@]5(C)[C@]3(C)CC4)OC[C@H](O)[C@@H]2O)[C@H](O)[C@H](O)[C@H]1O[C@@H]1OC[C@@H](O)[C@H](O[C@H]2O[C@H](C)[C@@H](O)[C@H](O)[C@@H]2O)[C@H]1O (stereo partly drawn)
inactive: activity change, negative = cytotoxicity (C33A) -5.04% [at 11.6 µM] | activity change, negative = cytotoxicity (CAOV3) 7.19% [at 11.6 µM] | activity change, negative = cytotoxicity (CASKI) 15.8% [at 11.6 µM] | activity change, negative = cytotoxicity (Es-2) 6.09% [at 11.6 µM] | activity change, negative = cytotoxicity (HeLa) 13.1% [at 11.6 µM] | activity change, negative = cytotoxicity (Hek293T) -1.53% [at 11.6 µM] | activity change, negative = cytotoxicity (JEG-3) 3.24% [at 11.6 µM] | activity change, negative = cytotoxicity (OV90) 9.69% [at 11.6 µM] | activity change, negative = cytotoxicity (PA-1) 12.4% [at 11.6 µM] | activity change, negative = cytotoxicity (SKOV3) -1.53% [at 11.6 µM] | activity change, negative = cytotoxicity (Tov-21-G) 0.722% [at 11.6 µM] | activity change, negative = cytotoxicity (Tov112D) 3.92% [at 11.6 µM]

CSC(=O)OCC1=C[C@@H]2OC(=O)C3=CO[C@@H](O[C@@H]4O[C@H](CO)[C@@H](O)[C@H](O)[C@H]4O)[C@H]1[C@@H]32
inactive: Potency (C33A) | Potency (CAOV3) | outcome (CASKI) | Potency (Es-2) | Potency (HeLa) | Potency (Hek293T) | Potency (JEG-3) | Potency (OV90) | Potency (PA-1) | Potency (SKOV3) | Potency (Tov-21-G) | Potency (Tov112D)

CC1C(=O)OCC2=CC[N+]3([O-])CCC(OC(=O)C(C)(O)C1(C)O)C23 (stereo not drawn)
inactive: Potency (C33A) | Potency (CAOV3) | outcome (CASKI) | Potency (Es-2) | Potency (HeLa) | Potency (Hek293T) | Potency (JEG-3) | Potency (OV90) | Potency (PA-1) | Potency (SKOV3) | Potency (Tov-21-G) | Potency (Tov112D)

COc1cc(CC2COC(c3ccc(OC4OC(CO)C(O)C(O)C4O)c(OC)c3)C2CO)ccc1O (stereo not drawn)
inactive: Potency (C33A) | Potency (CAOV3) | outcome (CASKI) | Potency (Es-2) | Potency (HeLa) | Potency (Hek293T) | Potency (JEG-3) | Potency (OV90) | Potency (PA-1) | Potency (SKOV3) | Potency (Tov-21-G) | Potency (Tov112D)

O=C(O)CC/C=C\C[C@H]1CO[C@@H](c2ccccc2Cl)O[C@H]1c1ccccc1O
inactive: Potency (C33A) | Potency (CAOV3) | outcome (CASKI) | Potency (Es-2) | Potency (HeLa) | Potency (Hek293T) | Potency (JEG-3) | Potency (OV90) | Potency (PA-1) | Potency (SKOV3) | Potency (Tov-21-G) | Potency (Tov112D)

CCC(CC)CC1(C(=O)Nc2ccccc2SC(=O)C(C)C)CCCCC1
inactive: Potency (C33A) | Potency (CAOV3) | outcome (CASKI) | Potency (Es-2) | Potency (HeLa) | Potency (Hek293T) | Potency (JEG-3) | Potency (OV90) | Potency (PA-1) | Potency (SKOV3) | Potency (Tov-21-G) | Potency (Tov112D)

COc1ccc(N2CCN(CCCNC(=O)Cn3c(=O)c4cccn4c4c(C)ccnc43)CC2)cc1
inactive: Potency (C33A) | Potency (CAOV3) | outcome (CASKI) | Potency (Es-2) | Potency (HeLa) | Potency (Hek293T) | Potency (JEG-3) | Potency (OV90) | Potency (PA-1) | Potency (SKOV3) | Potency (Tov-21-G) | Potency (Tov112D)

CO[C@@H]1[C@]2(O)C(=O)N3/C=C\C(C)(C)c4[nH]c5ccccc5c4/C=C\3C(=O)N2[C@]23[C@H](CO)C(C)(C)N2c2ccccc2[C@]13O
inactive: Potency (C33A) | Potency (CAOV3) | outcome (CASKI) | Potency (Es-2) | Potency (HeLa) | Potency (Hek293T) | Potency (JEG-3) | Potency (OV90) | Potency (PA-1) | Potency (SKOV3) | Potency (Tov-21-G) | Potency (Tov112D)

CC(C)(O)c1ccc2c(c1)C(=O)C[C@H]1[C@](C)(C(=O)O)CCC[C@]21C
inactive: Potency (C33A) | Potency (CAOV3) | outcome (CASKI) | Potency (Es-2) | Potency (HeLa) | Potency (Hek293T) | Potency (JEG-3) | Potency (OV90) | Potency (PA-1) | Potency (SKOV3) | Potency (Tov-21-G) | Potency (Tov112D)
